Inconclusive results are not listed. Activity calls are given as the source filed them. Unless noted, the call rests on the fitted dose curve; in most records, active means well fitted curve in the direction sought with a large enough effect in the repeat runs; inconclusive means weak or mixed curves; inactive means no such curve, though single readings can be large; an effect the other way counts as inactive or inconclusive.
Legend:
[1] = qHTS assay to identify small molecule antagonists of the retinoid acid receptor (RAR) signaling pathway - cell viability counter screen (AID 1159551); further: nearly all actives have a fitted effect of over 35% in size
Outline: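 Cytotoxicity counter screen: ATP content quantified by CellTiter-Glo luminescence in C3RL4 cells treated 6 hr at 37 C with compound and retinol (1 uM final). Cells plated at 1,000/well and cultured overnight before dosing.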

[2] = qHTS assay to identify small molecule antagonists of the retinoic acid receptor (RAR) signaling pathway (AID 1159552; further: nearly all actives have a fitted effect of over 50% in size)
Outline: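 Readout: luciferase luminescence, 30 min post-reagent at RT. Setup: C3RL4 RARE reporter cells, compounds plus retinol 1 uM final, 6 hr incubation at 37 C and 5% CO2.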

[3] = qHTS assay to identify small molecule agonists of the retinoic acid receptor (RAR) signaling pathway (AID 1159553)
Outline: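 Luminescence was measured 30 min after luciferase reagent addition at room temperature. Before that, C3RL4 reporter cells (1,000 per well, plated overnight) were treated with compound for 6 hr at 37 C and 5% CO2.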

[4] = target: Luciferin 4-monooxygenase (Photinus pyralis) (UniProt P08659); assay: qHTS assay to identify small molecule inhibitors of firefly luciferase (AID 1224835); further: nearly all actives have a fitted effect of over 25% in size
Outline: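 Quantitative HTS format; KM concentrations of both substrates. Purified P. pyralis FLuc activity quantified from luminescence images.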

[5] = qHTS assay to identify small molecule agonists of the constitutive androstane receptor (CAR) signaling pathway - cell viability counter screen (AID 1224836); further: nearly all actives have a fitted effect of over 45% in size
Outline: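 Compound titrations (15 concentrations) went onto HepG2-CYP2B6-hCAR cells 4 h after seeding, alongside PK11195 at a final 0.75 uM; a 23 h, 37 C/5% CO2 incubation preceded CellTiter-Fluor viability measurement.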

[6] = qHTS assay to identify small molecule antagonists of the constitutive androstane receptor (CAR) signaling pathway - cell viability counter screen (AID 1224837); further: nearly all actives have a fitted effect of over 45% in size
Outline: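 Cytotoxicity counter-screen: CellTiter-Fluor fluorescence after 23 h compound exposure (15-point qHTS) in double-stable HepG2-CYP2B6-hCAR cells, with 50 nM CITCO added.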

[7] = qHTS assay to identify small molecule antagonists of the estrogen related receptor signaling pathway with the pleiotropic PPARgamma coactivator (PGC) from Tox21 10K library - cell viability counter screen (AID 1224840; active means well fitted cell-killing curve with a large enough effect in the repeat runs, not every such curve was filed as active; further: nearly all actives have a fitted effect of over 40% in size)
Outline: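 Counter-screen for cytotoxicity: after 17.5 h compound exposure at 37 C, CellTiter-Fluor reagent added to PGC/ERR cells for 30 min and fluorescence read. Cells were seeded at 2,000 per well 6 h before dosing.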

[8] = qHTS assay to identify small molecule antagonists of the estrogen related receptor signaling pathway with the pleiotropic PPARgamma coactivator (PGC) from Tox21 10K library (AID 1224841; call rule not given here; further: actives are mostly falling curves and most rising ones were filed inactive; nearly all actives have a fitted effect of over 50% in size)
Outline: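 Luminescence (One-Glo, 30 min at room temperature) after 18 h compound treatment at 37 C of PGC/ERR reporter cells plated at 2,000 cells/well and settled 6 h beforehand.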

[9] = target: Thyrotropin receptor (Homo sapiens) (UniProt P16473); assay: qHTS assay to identify small molecule agonists of the thyroid stimulating hormone receptor (TSHR) signaling pathway (AID 1224843; calls by dose curve; further: nearly all actives have a fitted effect of over 45% in size)
Outline: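 Compounds are titrated over 15 concentrations, in triplicate, onto TSHR-HEK293 cells seeded at 800/well. Plates sit 30 min at room temperature before cAMP-d2 and anti-cAMP cryptate are added; signal is read after a further hour.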

[10] = qHTS assay to identify small molecule agonists of the hypoxia (HIF-1) signaling pathway - cell viability counter screen (AID 1224844; calls by dose curve; further: nearly all actives have a fitted effect of over 50% in size)
Outline: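 Cytotoxicity measured by CellTiter-Glo ATP luminescence in the wells also read for beta-lactamase signal. Cells were HRE-bla ME-180 (2,000/well, 0.5% dialyzed FBS), exposed to compounds for 17 h at 37C.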

[11] = qHTS assay to identify small molecule agonists of H2AX (AID 1224845; active means well fitted activation curve with a large enough effect in the signal ratio in the repeat runs, not every such curve was filed as active; the % refers to the signal ratio)
Outline: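 Wild-type CHO-K1 cells plated overnight, then exposed 3 hr at 37C to compounds at 15 concentrations (0.76% DMSO). Lysed, then HTRF anti-pH2AX(S139)-cryptate/anti-H2AX-d2 detection after 24 hr at room temperature; emissions 665 and 620 nm.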

[12] = qHTS assay to identify small molecule agonists of the hypoxia (HIF-1) signaling pathway (AID 1224846; active means well fitted activation curve with a large enough effect in the signal ratio in the repeat runs, not every such curve was filed as active; the % refers to the signal ratio)
Outline: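 Compounds added to ME-180 cells carrying hypoxia-response-element beta-lactamase reporter (0.5% dialyzed FBS, 5 h preplating), 17 h at 37C; agonist activity detected by CCF4-AM B/G FRET read-out.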

[13] = qHTS assay to identify small molecule agonists of H2AX - cell viability counter screen (AID 1224847; calls by dose curve; further: top concentration of the series differs between compounds; nearly all actives have a fitted effect of over 30% in size)
Outline: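 Read-out: CellTiter-Glo luminescence, 30 min RT. Cells: wild-type CHO-K1, 1000/well, 10% FBS, plated overnight at 37C. Treatment: 15 concentrations, 3 hr, 37C, 0.76% DMSO.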

[14] = qHTS assay to identify small molecule agonists of the estrogen related receptor (ERR) signaling pathway from Tox21 library (AID 1224849; calls by dose curve; further: nearly all actives have a fitted effect of over 15% in size); settings: ERR reporter cell line, ONE-Glo luciferase, 18 h; at 92.4 µM (top of the series) unless noted
Outline: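 Luminescent agonist read-out (One-Glo, 30-minute room-temperature incubation) following 18-hour compound treatment at 37 C of the ERR cell line, which had been plated 6 hours before dosing.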

[15] = qHTS RealTime-Glo MT Cell Viability Assay in HepG2 cells - 24 hour (AID 1224867); further: nearly all actives have a fitted effect of over 50% in size
Outline: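 HepG2 suspension premixed with RealTime-Glo reagents is plated at 600 cells per well and left 5 h at 37 C/5% CO2. Compounds in DMSO then go in, and bioluminescence reflecting viable cell number is recorded over 40 h.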

[16] = target: Nuclear receptor subfamily 1 group I member 3 (Homo sapiens) (UniProt Q14994); assay: qHTS assay to identify small molecule agonists of the constitutive androstane receptor (CAR) signaling pathway (AID 1224839);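 further: HepG2 cells stably carrying human CAR and a CYP2B6 luciferase reporter; nearly all actives have a fitted effect of over 15% in size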
Outline: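 In this screen, CAR-driven CYP2B6 promoter activity is measured by luminescence in HepG2-CYP2B6-hCAR cells after 24 h with test compounds and 0.75 uM PK11195 (final concentration).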

[17] = qHTS assay to identify small molecule antagonists of the estrogen related receptor (ERR) signaling pathway from Tox21 library - cell viability counter screen (AID 1224834); further: nearly all actives have a fitted effect of over 30% in size
Outline: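 CellTiter-Fluor fluorescence, read after 30 min at 37 C, measures viability of ERR cells. Cells plated at 2,000/well and incubated 6 h before pin-tool compound addition, then exposed 17.5 hours at 37 C.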

[18] = target: Nuclear receptor subfamily 1 group I member 3 (Homo sapiens) (UniProt Q14994); assay: qHTS assay to identify small molecule antagonists of the constitutive androstane receptor (CAR) signaling pathway (AID 1224838);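 further: HepG2 cells stably expressing hCAR with CYP2B6 luciferase reporter stimulated by CITCO; nearly all actives have a fitted effect of over 40% in size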
Outline: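 Antagonism measured as luciferase signal (ONE-Glo, 30 min, room temperature) in CAR-stimulated cells: HepG2-CYP2B6-hCAR double-stable line exposed 24 hr at 37 C to compound in a 15-point series plus 50 nM CITCO.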

[19] = qHTS assay to identify small molecule agonists of the estrogen related receptor signaling pathway with the pleiotropic PPARgamma coactivator (PGC) from Tox21 10K library (AID 1224842); further: nearly all actives have a fitted effect of over 15% in size
Outline: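 PGC/ERR reporter cells (NTP line) were seeded 2,000 per well, rested 6 h at 37 C/5% CO2, then pin-dosed with compounds in DMSO for 18 h at 37 C; luciferase read by One-Glo luminescence after 30 min at room temperature.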

[20] = qHTS assay to identify small molecule antagonists of the estrogen related receptor (ERR) signaling pathway from Tox21 library (AID 1224848); further: nearly all actives have a fitted effect of over 50% in size
Outline: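 First, 2,000 ERR cells per well were plated and held 6 h at 37 C/5% CO2. Next, compounds in DMSO were pinned in and left 18 h at 37 C. Finally, ONE-Glo was added and luminescence read after 30 min at room temperature.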
On the % scale 0 is the no-effect control and ±100 the full control effect.

Nuclear receptor subfamily 1 group I member 3 (Homo sapiens), sequence (Q14994 whole entry, looked up): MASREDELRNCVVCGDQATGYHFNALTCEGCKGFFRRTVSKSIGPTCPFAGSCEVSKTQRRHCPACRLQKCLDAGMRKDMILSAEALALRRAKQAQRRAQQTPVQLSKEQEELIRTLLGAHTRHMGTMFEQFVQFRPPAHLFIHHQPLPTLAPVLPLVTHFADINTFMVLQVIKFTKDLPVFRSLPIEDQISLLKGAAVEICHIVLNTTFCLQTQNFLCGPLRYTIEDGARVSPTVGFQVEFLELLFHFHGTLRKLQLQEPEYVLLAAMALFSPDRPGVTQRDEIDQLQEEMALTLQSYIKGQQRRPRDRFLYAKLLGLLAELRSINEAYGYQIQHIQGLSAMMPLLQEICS
Luciferin 4-monooxygenase (Photinus pyralis), sequence (P08659 whole entry, looked up): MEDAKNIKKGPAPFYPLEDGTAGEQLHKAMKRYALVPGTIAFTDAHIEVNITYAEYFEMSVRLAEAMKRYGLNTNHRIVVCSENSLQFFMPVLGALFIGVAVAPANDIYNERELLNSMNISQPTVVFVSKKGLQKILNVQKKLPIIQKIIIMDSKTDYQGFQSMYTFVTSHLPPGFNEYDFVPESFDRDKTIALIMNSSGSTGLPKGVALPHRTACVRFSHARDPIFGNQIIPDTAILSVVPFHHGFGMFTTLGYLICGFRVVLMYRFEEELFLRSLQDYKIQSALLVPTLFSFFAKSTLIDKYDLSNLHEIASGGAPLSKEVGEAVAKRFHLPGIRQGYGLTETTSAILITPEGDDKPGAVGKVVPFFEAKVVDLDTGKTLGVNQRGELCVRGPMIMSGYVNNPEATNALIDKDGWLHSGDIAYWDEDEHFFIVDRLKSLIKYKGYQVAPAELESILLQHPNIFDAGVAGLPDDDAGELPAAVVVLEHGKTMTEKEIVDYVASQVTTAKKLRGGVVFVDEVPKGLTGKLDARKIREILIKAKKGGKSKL
Thyrotropin receptor (Homo sapiens), sequence (P16473 whole entry, looked up): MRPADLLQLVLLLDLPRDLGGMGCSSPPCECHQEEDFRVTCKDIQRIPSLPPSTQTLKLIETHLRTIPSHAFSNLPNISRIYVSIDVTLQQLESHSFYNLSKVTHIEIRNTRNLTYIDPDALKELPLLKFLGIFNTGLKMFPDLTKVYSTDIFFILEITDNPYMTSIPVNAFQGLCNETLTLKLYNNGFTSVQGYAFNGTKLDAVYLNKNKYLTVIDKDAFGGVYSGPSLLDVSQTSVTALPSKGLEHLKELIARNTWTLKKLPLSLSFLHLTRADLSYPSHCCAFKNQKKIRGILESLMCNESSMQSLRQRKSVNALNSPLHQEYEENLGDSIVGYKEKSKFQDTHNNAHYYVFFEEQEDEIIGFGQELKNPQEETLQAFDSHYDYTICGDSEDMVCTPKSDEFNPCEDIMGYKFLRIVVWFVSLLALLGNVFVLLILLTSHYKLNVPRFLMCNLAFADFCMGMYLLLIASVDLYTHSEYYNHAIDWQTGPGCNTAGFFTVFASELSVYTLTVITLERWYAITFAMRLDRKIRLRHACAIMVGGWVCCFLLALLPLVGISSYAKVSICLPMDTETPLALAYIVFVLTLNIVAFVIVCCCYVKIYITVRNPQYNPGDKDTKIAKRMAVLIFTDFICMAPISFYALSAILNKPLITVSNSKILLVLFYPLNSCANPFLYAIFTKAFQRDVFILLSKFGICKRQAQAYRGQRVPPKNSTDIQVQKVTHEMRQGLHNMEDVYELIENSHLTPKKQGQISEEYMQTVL

CCCCC(CC)COC(=O)CC#N (stereo not given)
inactive: outcome [1] | outcome [2] | Potency [3] | Potency [4] | outcome [5] | outcome [6] | outcome [7] | Potency [8] | Potency [9] | outcome [10] | outcome [11] | outcome [12] | outcome [13] | activity change, positive = activation [14] -0.23% | outcome [15]

BrCCOc1ccccc1
inactive: outcome [1] | outcome [2] | Potency [3] | outcome [5] | outcome [6] | outcome [7] | Potency [8] | outcome [10] | outcome [11] | outcome [13] | outcome [15]

O=Cc1ccccc1S(=O)(=O)O
inactive: outcome [1] | outcome [2] | Potency [3] | Potency [4] | outcome [5] | Potency [16] | outcome [7] | outcome [10] | outcome [11] | outcome [12] | outcome [13] | outcome [15]

CCCCN(CCCC)CCCCCCN(CCCC)CCCC
inactive: outcome [1] | outcome [2] | Potency [3] | outcome [17] | outcome [5] | outcome [18] | Potency [16] | outcome [7] | Potency [9] | outcome [10] | outcome [11] | outcome [12] | outcome [13] | outcome [15]

CC(C)C[P+](C)(CC(C)C)CC(C)C
inactive: outcome [1] | outcome [2] | Potency [3] | outcome [17] | outcome [5] | outcome [6] | outcome [18] | outcome [7] | Potency [19] | Potency [9] | outcome [10] | outcome [11] | outcome [12] | outcome [13] | outcome [20] | activity change, positive = activation [14] -12.2% | outcome [15]

CC(C)(O)c1ccc(C(C)(C)O)cc1
inactive: outcome [1] | outcome [2] | Potency [3] | Potency [4] | outcome [5] | outcome [6] | Potency [16] | outcome [7] | Potency [9] | outcome [10] | outcome [11] | outcome [12] | outcome [13] | outcome [15]

CC(=O)OCC(=O)[C@@]1(O)CC[C@H]2[C@@H]3CCC4=CC(=O)C=C[C@]4(C)[C@H]3[C@@H](O)C[C@@]21C
inactive: outcome [1] | outcome [2] | Potency [3] | outcome [17] | outcome [5] | outcome [7] | outcome [10] | outcome [11] | outcome [13] | outcome [15]

COC(=O)N/N=C/c1c[n+]([O-])c2ccccc2[n+]1[O-]
inactive: outcome [1] | outcome [2] | Potency [3] | Potency [4] | outcome [5] | outcome [6] | outcome [18] | Potency [16] | outcome [7] | Potency [8] | Potency [19] | Potency [9] | outcome [10] | outcome [13] | outcome [20] | activity change, positive = activation [14] 16.4% [at 42.5 µM] | outcome [15]
